# Compounds with a hit are over-represented: about 3.4% of the library has one in this group of screens.
# FBW7 activator = activators of human E3 ligase FBW7; normalized activity (activation), % at 26.1 µM; AlphaScreen FBW7–phospho-cyclin E peptide binding, activator screen; 0.13% of 650,000 active; AID 1259310; Q969H0; in the data active = normalized activity above about 1.9%;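 also: purified mutant Fbw7 with reduced substrate affinity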
# MITF inh = blocks human microphthalmia-associated transcription factor; O75030; AlphaScreen MITF homodimerization, bead proximity signal; inhibition, % at 2.6 µM; 0.91% of 650,000 active; AID 1259374; in the data active = inhibition above about 50%;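 also: 0% = vehicle wells with protein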
# GPR151 ag = human GPR151 activation; Q8TDV0; PathHunter beta-arrestin GPR151 cells, luminescence; activation, % at 11.2 µM; 1% of 650,000 active; AID 1508602; in the data active = activation above about 4.9%;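 also: 0% = median of compound wells and 100% = cells with positive control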
# Target sequence (Q8TDV0 whole entry, looked up): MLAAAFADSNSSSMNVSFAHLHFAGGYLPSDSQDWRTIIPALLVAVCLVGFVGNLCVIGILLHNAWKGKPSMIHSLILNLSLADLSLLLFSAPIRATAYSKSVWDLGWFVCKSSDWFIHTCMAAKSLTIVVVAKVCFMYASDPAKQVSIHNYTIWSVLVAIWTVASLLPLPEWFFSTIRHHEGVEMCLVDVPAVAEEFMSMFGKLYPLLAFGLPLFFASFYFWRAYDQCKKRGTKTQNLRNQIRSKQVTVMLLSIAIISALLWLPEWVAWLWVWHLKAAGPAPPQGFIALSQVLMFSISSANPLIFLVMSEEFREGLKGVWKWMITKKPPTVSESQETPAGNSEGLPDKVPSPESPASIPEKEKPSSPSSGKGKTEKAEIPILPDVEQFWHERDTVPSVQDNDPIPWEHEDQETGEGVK
# TEAD-YAP block = TEAD-YAP interaction inhibition | 1.4% of 640,000 active | inhibition, % at 9.12 µM | HEK-TIYL cells, TEAD-Gal4/YAP UAS-luciferase luminescence; in the data active = inhibition above about 32%;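 also: 0% = median of test compound wells and 100% = reference inhibitor wells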
# MITF inh conf = human MITF inhibition, confirmation; inhibition, % at 2.6 µM; 16% of 4,700 active; shares compounds with MITF inh; AlphaScreen MITF homodimerization, biotin/His-MITF beads; AID 1259372;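 active = inhibition above a cutoff derived from the DMSO control wells, cut at about 28% in these data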;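 also: 0% = MITF dimer wells with DMSO only; inhibitors lower the bead chemiluminescence by keeping MITF from dimerizing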
# AlphaScreen intf2 = optically interferes with AlphaScreen signal; shares compounds with MITF inh; LysRS AlphaScreen counterscreen, signal interference, triplicate; inhibition, % at 2.6 µM; 7.6% of 4,700 active; AID 1259376;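 active = inhibition above a cutoff derived from the DMSO control wells, cut at about 30% in these data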
# * = called active by the depositor; / = not tested or not shown.
SMILES,FBW7 activator,MITF inh,GPR151 ag,TEAD-YAP block,MITF inh conf,AlphaScreen intf2
CC(NCc1ccccc1)C1COc2ccccc2O1 (configuration not stated),-0.2,58.5*,0.3,-6.8,-3.6,-5.2
CCOc1cc(CN2CCN(Cc3ccncc3)CC2)ccc1OC,-0.2,73.3*,1.4,-2.8,7.0,13.8
COc1ccc(C(=O)Nc2sc(C)c(C)c2C#N)cc1[N+](=O)[O-],0.1,74.3*,-1.1,5.8,-5.8,-5.8
CC(CCc1ccccc1)NCc1nc2ccsc2c(=O)[nH]1 (configuration not stated),0.6,51.6*,-0.2,2.1,2.6,0.3
CC(C)c1ccc(N(CC(=O)NCC2CCCO2)C(=O)c2snc(C(N)=O)c2N)cc1 (configuration not stated),0.2,9.2,-0.3,0.8,/,/
CC(=O)Nc1ccc(Nc2ncnc3c2cnn3Cc2ccc(Cl)cc2)cc1,1.0,7.8,1.7,1.0,/,/
O=C1NC(=O)N(c2ccccc2)C(=O)/C1=C\c1ccc(-c2ccc([N+](=O)[O-])cc2)o1,-0.1,1.6,-0.7,-4.3,/,/
CN1CCCN(Cc2cccc3ccccc23)CC1,0.3,51.5*,-1.3,-6.3,21.5,14.5
COc1ccc(C(=O)NC(c2ccccc2Cl)c2cc(Cl)c3cccnc3c2O)cc1 (configuration not stated),-0.1,10.6,0.0,8.4,/,/
Cc1cc(NC(=O)CCN2CCc3ccccc3C2)ccc1Br,-0.2,7.8,0.6,2.6,/,/
COc1cc(OC)c(OC)cc1CN1CCN(Cc2ccccc2Cl)CC1,-0.2,74.8*,-0.7,3.3,8.4,13.7
CCN1CCN(Cc2nc3c(c(=O)n(C)c(=O)n3C)n2Cc2ccccc2F)CC1,0.0,2.7,-0.2,-2.9,/,/
O=C(Nc1cc(C(F)(F)F)ccc1F)c1ccc(Br)o1,0.1,9.8,-2.5,2.3,/,/
CCOC(=O)c1c(C)oc2c(Br)cc(NS(=O)(=O)c3cccc([N+](=O)[O-])c3)cc12,0.0,-6.6,-0.2,11.0,/,/
O=C(CN1CCN(CC(=O)c2ccco2)CC1)Nc1ccccc1F,-0.4,66.4*,0.7,-10.1,9.4,13.6
O=c1c2nccnc2[nH]c(=S)n1CCc1c[nH]c2ccccc12,-0.1,5.7,-0.5,-4.1,/,/
Oc1cccc(-c2cnc3ccc(NCc4ccco4)nn23)c1,0.0,-6.0,0.1,12.6,/,/
CCN(CC)c1ccc(/C=N/NC(=O)c2nnn(-c3nonc3N)c2CN(C)C)c(O)c1,0.1,-8.3,0.4,13.2,/,/
CCOC(=O)c1ccc(N=C(C)c2sc3ccccc3c2O)cc1,0.0,-4.8,0.5,-2.1,/,/
COc1ccc(C2CC(C(F)(F)F)n3nc(C(=O)NCc4ccccc4)cc3N2)cc1OC (configuration not stated),-0.1,2.8,-1.0,9.3,/,/
Brc1cccc(OCCCCn2cncn2)c1,-0.4,62.3*,-0.9,-3.4,8.6,13.2
CS(=O)(=O)N1CCN(Cc2cccnc2)CC1,-0.1,66.6*,0.9,-10.2,-0.1,9.8
CCOc1ccc(N2C(=O)CC(NNC(=O)Cc3ccccc3)C2=O)cc1 (configuration not stated),0.0,2.7,1.3,-7.7,/,/
COCCn1nnnc1C(c1cc2cccc(C)c2[nH]c1=O)N1CCCCCC1 (configuration not stated),0.4,6.0,0.3,6.9,/,/
CC(=O)c1ccc(NC(=S)NNC(=O)CC#N)cc1,-0.4,92.8*,-1.7,0.8,12.4,9.9
SMILES,FBW7 activator,MITF inh,GPR151 ag,TEAD-YAP block,MITF inh conf,AlphaScreen intf2
CC(=O)c1cccc(OCC(O)CNCc2cccc(C(F)(F)F)c2)c1 (configuration not stated),-0.2,57.1*,-0.5,5.0,-3.6,8.1
O=S(=O)(c1ccc(F)cc1)N1CCCN(Cc2c(F)cccc2F)CC1,0.1,8.3,-0.8,2.8,/,/
O=C1CCCc2c1n(CC(O)CO)c1ccccc21 (configuration not stated),0.0,8.2,1.8,0.8,/,/
Fc1cnc(N/N=C/c2ccc(Cl)cc2Cl)nc1N1CCOCC1,-0.9,-12.6,-1.5,-29.4,/,/
Cc1ccc(SCCCCN2CCNCC2)cc1,0.4,61.0*,1.2,-28.5,26.7,-2.7
COc1ccccc1-n1c(=S)sc2c(=O)n(-c3ccccc3)c(SCc3ccncc3)nc21,-0.1,16.6,1.4,6.3,/,/
O=C(c1ccncc1)N1CCN(C2CCCCCC2)CC1,-0.2,81.7*,1.6,-1.3,-2.1,-0.1
CCOC(=O)c1c(NC(=O)c2nn(C)cc2[N+](=O)[O-])sc2c1CCCC2,0.2,17.4,-0.7,-1.4,/,/
COc1ccc(OCC(O)CN2CCCC2)cc1 (configuration not stated),0.5,55.2*,1.3,-4.7,6.2,7.3
O=C(NCc1ccccc1)C1CC12CCN(C(=O)CCCc1cccs1)CC2 (configuration not stated),0.1,61.7*,1.0,-33.0,1.1,6.9
CCc1ccc2nc(SCC(=O)Nc3nc(C)c(C)s3)c(C#N)cc2c1,-1.3,84.5*,-0.8,-1.6,22.4,55.8*
C#CCNc1c(C)c(C)nc2ncnn12,-0.1,68.2*,0.1,6.5,8.1,15.7
Cc1ccccc1NC(=O)CN1CCN(CC(=O)c2ccco2)CC1,-0.4,58.7*,-0.3,0.9,27.2,18.7
Cc1ccc([N+](=O)[O-])c(OCCN2CCN(Cc3ccccc3)CC2)c1,-0.1,63.0*,-0.1,8.3,12.6,8.3
COc1cc(=O)n2c(c1C(=O)N(C)C(C)c1ccco1)CCN(CCC(C)C)CC2 (configuration not stated),0.7,11.6,-1.3,6.5,/,/
Nn1c(COc2cccc(Br)c2)nnc1SCC(=O)N1CCOCC1,-0.2,-2.6,-1.2,-0.4,/,/
O=C1NN(c2ccc(Cl)c(Cl)c2)C(=O)/C1=C/c1ccc(O)c(O)c1,0.0,-5.7,-0.6,-5.2,/,/
COc1ccc(NC(=O)c2cccc3ccccc23)cc1,0.0,-2.8,-1.5,-4.1,/,/
CN(C1CCS(=O)(=O)C1)S(=O)(=O)c1ccc(Cl)c(Cl)c1 (configuration not stated),-0.1,-2.7,-0.3,-6.9,/,/
Cc1ccc(OCC(=O)N/N=C/c2cc3c(cc2[N+](=O)[O-])OCO3)cc1C,-0.1,18.3,-1.2,5.6,/,/
COc1ccc(-c2ccc(/C=C3/SC(N4CCN(C(C)=O)CC4)=NC3=O)o2)cc1,-0.1,-9.9,-0.3,7.9,/,/
CCc1ccc(CN2CCN(C3CCCC(C)C3)CC2)cc1 (configuration not stated),-0.1,64.2*,-2.2,-2.6,-0.2,-1.1
O=C1NC2(CCOc3ccccc32)C(=O)N1CC(=O)N1CCc2ccccc21 (configuration not stated),0.1,-10.8,0.3,1.4,/,/
CCc1nn(C(CC)C(=O)NC2CCCC2)c(=O)c2cc3occc3n12 (configuration not stated),-0.1,-31.8,-0.5,8.0,/,/
CC(CN(C)C)CN1c2ccccc2Sc2ccccc21 (configuration not stated),-0.1,5.2,1.0,8.0,/,/
COc1cccc(CN2CCN(C3CCCC(C)C3)CC2)c1OC (configuration not stated),-0.1,69.8*,-0.9,7.4,11.8,17.4
CC1CCCC(N2CCN(Cc3cccc(F)c3)CC2)C1 (configuration not stated),0.0,68.6*,-1.3,-1.4,-3.1,-6.6
COCCCNCCCCOc1ccc(OCc2ccccc2)cc1,-0.1,52.9*,0.4,-26.5,3.4,23.1

# Compound activity as filed in PubChem.
